A selection: hits, their analogues and other compounds. The true share with any hit is near 2.7%.
PAX8 reporter: lowers PAX8-driven luciferase in RMG-I cells | RMG-I TPO-luciferase reporter, SteadyGlo, 24 h | inhibition, % at 12.6 µM | 1.2% of 360,000 active | AID 652154;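 active = mean replicate inhibition at least 60% with every replicate also reaching 60%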;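 also: luciferase light reporting Pax8 driven TPO promoter activity; plate controls were median of neutral control wells for no effect and mitoxantrone controls for full effect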
PGC1a acetyl inh: PGC1a acetylation modulation, inhibitor mode; 0.17% of 350,000 active; inhibition, % at 15.6 µM; U2OS PGC1a acetylation, AlphaScreen anti-acetyl-lysine; with virally co-expressed GCN5 acetyltransferase;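 active = every replicate shows inhibition of at least 40%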;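 also: 0% = neutral control wells and 100% = positive control wells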
CFTR F508del cor: correctors of CFTR F508del function in bronchial epithelial cells; AID 720511; 0.36% of 350,000 active; activity (quench increase), % at 7.58 µM; CFBE cells, YFP halide quenching; stimulated with forskolin plus potentiator P3; % fluorescence drop versus neutral controls;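 active = mean added fluorescence quench of at least 8% versus neutral control, with both replicates also reaching 8%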;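 also: cells transiently co-express mutant CFTR-F508del with the halide-sensitive YFP; corrector assay measuring rescue of mutant channel to the surface after 24 h compound exposure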
Env fusion inh: blocks HIV Env-driven cell-cell fusion. inhibition, % at 12.3 µM. 1.1% of 360,000 active. HeLa-JRFL Env/CEM21 cell fusion, luciferase;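 active = mean replicate inhibition score of at least 50 and every replicate individually at or above 50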;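 also: 0% = plate neutral controls and 100% = maraviroc near 300 nM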
INS-1E GSIS act: primary screen for activators of insulin secretion dependent on glucose, INS-1E cells, GLuc reporter luminescence; INS-1E GLuc reporter insulin secretion, 2-3 h; 0.61% of 370,000 active; AID 743287; activation, % at 16.6 µM;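 active = lowest replicate activation of at least 40%, so every replicate reaches that level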;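 also: 0% = median of neutral control wells and 100% = median of IBMX positive control wells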
EWS-Fli block: EWS/Fli transcriptional activity inhibition; A673 NR0B1-luciferase reporter, viability-normalised; inhibition, % at 12.6 µM; 0.67% of 350,000 active;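 active = mean inhibition of at least 50% after viability correction, with every replicate also passing that limit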;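 also: firefly luciferase signal divided by Alamar Blue viability fluorescence both relative to DMSO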
* marks the source's active call; other numbers are inactive results; . = no result shown; ! = repeats disagree; [ ] = remark or other dose.

SMILES | PAX8 reporter | PGC1a acetyl inh | CFTR F508del cor | Env fusion inh | INS-1E GSIS act | EWS-Fli block
Cc1ccc(S(=O)(=O)Nc2ccc3c(c2)C(=O)N([C@H](C)CO)C[C@H](C)[C@@H](CN(C)S(=O)(=O)c2cccs2)OCCCC[C@H](C)O3)cc1 | 77* | -5 | -2 | -24[16.7 µM] | -4 | 8
Cc1ccc(-c2nc3cc(C)c(Br)c(C)n3c2Cc2ccccc2)cc1 | 18 | 8 | 1 | . | . | -16
C[C@H]1CN([C@@H](C)CO)C(=O)c2cc(C#Cc3ccc(F)cc3)cnc2O[C@H]1CN(C)Cc1ccccn1 | . | -16 | 4 | 12[16.7 µM] | -7 | -7
C[C@@H]1CN([C@H](C)CO)C(=O)c2ccccc2-c2ccccc2CO[C@@H]1CN(C)S(=O)(=O)c1ccc([N+](=O)[O-])cc1 | 3 | -13 | 0 | . | 1 | -1
C/C(=N\Nc1cc(C)nc(-c2ccccc2O)n1)c1ccccc1 | -44 | 32 | . | -10 | -7 | -35
Cc1noc(C)c1S(=O)(=O)Nc1ccc2c(c1)C(=O)N([C@H](C)CO)C[C@@H](C)[C@@H](CN(C)S(=O)(=O)c1ccccc1)O2 | . | -3 | 1 | . | -12 | 0
NS(=O)(=O)c1ccc(CCNC(=O)CN2CCN(c3cccc(Cl)c3)CC2)cc1 | 22 | . | . | 45 | -8 | 9
CCS(=O)(=O)NCC[C@@H]1CC[C@@H](NC(=O)C2CCC2)[C@@H](CO)O1 | -5 | -1 | 1 | -5[16.7 µM] | 12 | 5
Cn1c(CN2CCCCC2)nc2cc(NC(=O)c3ccccc3)ccc21 | . | . | . | -3 | . | .
Cc1ccc(OCC(=O)Nc2c3c(nn2C(C)(C)C)CS(=O)(=O)C3)cc1 | -11 | . | 1 | 58* | 12 | .
CCc1nnc(NC(=O)c2nc(S(=O)(=O)Cc3cccc(C)c3)ncc2Cl)s1 | 28 | . | 5 | 63* | 1 | .
Cc1nnc(NC(=O)C2CCCC2)s1 | -3 | 2 | -3 | -1 | 6 | -3
CC(=O)/C=C/n1c(=S)oc2ccccc21 | 114* | . | . | -345 | 12 | .
O=C(CC1CC1)Nc1ccc2c(c1)[C@@H]1C[C@@H](CC(=O)NC3CCCC3)O[C@H](CO)[C@@H]1O2 | 2 | -4 | -4 | 18[16.7 µM] | -9 | -4
N#C[C@@H]1[C@@H](c2ccc(C#Cc3ccccc3F)cc2)[C@@H](CO)N1C(=O)C1CCCCC1 | -9 | 4 | -1 | 31[16.7 µM] | 4 | -40
O=C(NCc1nnnn1-c1ccc(Cl)cc1)C(=O)c1c[nH]c2ccccc12 | 19 | 2 | 11* | . | -7 | -10
CCCCCCCCN1C(=O)[C@H](CC(=O)N2CCOCC2)C[C@@]2(C(=O)OC)CCCCC=C12 | -13 | . | 4 | -20 | . | -11
O=C1CN(C(=O)c2c(F)cccc2F)C(c2ccccc2)c2cc(Br)ccc2N1 (stereo not given) | 56 | -14 | -2 | 47 | -6 | 13
CC(=O)Nc1ccc2c(c1)C(=O)N(C)[C@H]1CC[C@H](CC(=O)Nc3cn(C)nc3C)O[C@H]1CO2 | -1 | -5 | 0 | 0[16.7 µM] | 0 | 2
CCCC#Cc1ccc([C@H]2[C@H](CO)N3C(=O)CN(C(=O)NC4CCCC4)C[C@@H]23)cc1 | -8 | -7 | -2 | . | -8 | 3
CCNC(=O)N(CC)C[C@H]1N[C@@](C)(C(=O)OC)[C@H]2C(=O)N(Cc3ccccc3)C(=O)[C@@H]12 | -3 | -4 | 0 | -59 | 29 | -1
O=C(NC1CCCCC1)C1CCN(c2ncccn2)CC1 | -16 | 12 | 1 | 11 | -8 | 0
COc1ccc(C(=O)N(Cc2ccccc2)Cc2cc3cc4c(cc3[nH]c2=O)OCCO4)cc1 | . | -13 | . | 59* | . | .
C[C@H](CO)N1C[C@H](C)[C@H](CN(C)CC2CCCCC2)OCCCC[C@H](C)Oc2ccc(NC(=O)Nc3ccccc3)cc2C1=O | 97* | 9 | -6 | -7[16.7 µM] | -11 | 22
COc1ccc(N2C(=O)N3[C@H](c4cccc(C)c4)[C@@H]4C(=O)N(Cc5ccccc5)C(=O)[C@@H]4[C@]3(Cc3ccccc3)C2=O)cc1 | -18 | . | 0 | 86* | -1 | -8
SMILES | PAX8 reporter | PGC1a acetyl inh | CFTR F508del cor | Env fusion inh | INS-1E GSIS act | EWS-Fli block
CCCNC(=O)Nc1ccc2c(c1)C(=O)N(C)C[C@H](OC)[C@@H](C)CN(Cc1ccccc1)[C@@H](C)CO2 | . | -13 | 3 | . | -10 | 2
C[C@H]1CN([C@@H](C)CO)C(=O)c2cc(NS(=O)(=O)c3ccccc3)ccc2O[C@H]1CN(C)S(=O)(=O)c1ccc(F)cc1 | 12 | -6 | -2 | 12[16.7 µM] | -13 | -5
COC(=O)C[C@@H]1CC[C@@H]2[C@H](COC[C@@H](O)CN2C(=O)Nc2ccccc2OC)O1 | -2 | 0 | 1 | 11[16.7 µM] | 12 | -22
C[C@H](CO)N1C[C@H](C)[C@H](CN(C)S(=O)(=O)c2cccs2)Oc2ccc(NC(=O)Nc3ccc(C(F)(F)F)cc3)cc2CC1=O | 15 | 2 | 0 | 61*[16.7 µM] | -34 | 56*
Cc1c(C(=O)OCC(=O)N2CC(=O)Nc3ccccc32)oc2ccc(Br)cc12 | . | -3 | . | . | 73* | .
C[C@H](CO)N1C[C@H](C)[C@H](CN(C)C(=O)NC2CCCCC2)OCCCC[C@H](C)Oc2ccc(NC(=O)Nc3ccc(F)cc3)cc2C1=O | 65* | -11 | -5 | -70[16.7 µM] | 2 | -1
O=C(NCc1ccco1)c1cc(S(=O)(=O)N2CCCC2)ccc1Cl | -24 | . | 2 | -8 | 4 | .
CC1=C(C)/C(=N\OS(=O)(=O)c2ccc(C)cc2)C=CC1=O | 63* | . | . | -298 | 225* | .
Cc1[nH]n(-c2cccc3ccccc23)c(=O)c1/C=N/NC(=O)c1cccc([N+](=O)[O-])c1 | -7 | 14 | 1 | 59* | -4 | -6
Nc1ccc2c(c1)CC(=O)c1ccccc1S2 | 93* | 12 | 1 | . | . | -28
CCCCOCC1CN(CCCC)S(=O)(=O)c2c(Oc3ccc(C)cc3)cccc2O1 (stereo not given) | 3 | . | -1 | 65* | 27 | 11
COc1cccc(C(=O)Nc2ccc3c(c2)OC[C@@H](C)N(CCc2ccccc2)C[C@@H](C)[C@H](OC)CN(C)C3=O)c1 | 68* | -7 | 3 | . | -11 | -1
Cc1ccc(S(=O)(=O)N[C@H]2CC[C@@H](CCNC(=O)Nc3ccc(Cl)cc3)O[C@@H]2CO)cc1 | 32 | 3 | 1 | 49[16.7 µM] | 3 | -13
C[C@H]1CN([C@@H](C)CO)C(=O)c2cc(Br)cnc2O[C@@H]1CN(C)Cc1ccncc1 | . | 1 | 2 | -24[16.7 µM] | 7 | 1
Cc1cccc(COC[C@H](Cc2ccccc2)N2CCN(C(=O)c3cccc(C)c3)CCC2=O)c1 | 1 | . | 4 | 21 | -23 | 26

Compound activity as filed in PubChem BioAssay.
